Several values for one entry are separate records, joined by “and”; a condition that tells them apart may be missing. Identical values can stand only once. Screen size: about 330,000 compounds; about 1,800 (0.55%) were called active. The list comes from a sample in which actives are over-represented; it also holds similar structures and randomly drawn compounds. Values without a mark were called inactive. Rule as the data show it: active = growth inhibition above about 68%; inactive = the rest.
Test: growth inhibition of ugtP-null S. aureus, primary screen, RN4220 ugtP deletion, OD600 (AID 1259309);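 also: plate controls were untreated wells for no effect and antibiotic for full effect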
Conditions: 16 h, stronger effect = higher value

SMILES | growth inhibition
COc1ccc(C2CC(=O)C=C(c3ccc4ccn(C)c4c3)C2)cc1 (centres undefined) | 4.99%
CCC(C)(C)c1ccc(OCC(=O)N(C)C)c(C(C)(C)CC)c1 | 93.1% (active)
Cc1cccc(NC(=O)CSC(N)=O)c1C | 8.69%
COc1ccc(CNC(=O)Cc2ccc(-c3ccccc3)cc2)cc1OC | -1.11%
S=C(NCCN1CCOCC1)NN=Cc1ccccc1 | -0.962%
CCC(C)Sc1ccc(C2N[C@@](C)(C(=O)OC)C3C(=O)N(C)C(=O)C23)cc1 (some centres undefined) | 2.56%
COc1ccc(C=NNC(=O)c2cc[n+]([O-])cc2)cc1 | 2.45%
CC=C(C)C(=O)Nc1cccc(C2=NOC3(C2)CC(C(N)=O)N(C(=O)c2ccc(OC)cc2)C3)c1 (centres undefined) | 0.227%
Oc1ccc(C2Nc3cccc4cccc(c34)N2)cc1 | 96.6% (active)
COc1ccc(C(=O)Nc2cccc(/C=C(/CCC(=O)O)c3nc4ccccc4s3)c2)cc1 | -2.4%
COc1ccc2sc(-c3ccc(S(C)(=O)=O)cc3)c(C#Cc3cncn3C)c2c1 | -24.1%
Cc1ccc(C=NNC(=O)c2ccc(C(=O)NN=Cc3ccc(C)s3)o2)s1 | -0.554%
C=CCOc1ccc(C(O)=C2C(=O)C(=O)N(CCCOC)C2c2ccc(O)c(OC)c2)cc1 (centres undefined) | 8.37%
O=C(NC(=S)Nc1ccccc1N1CCCCC1)c1ccc(F)cc1 | 59.3%
COc1ccccc1NC(=O)c1ccc2nc(N3C(=O)CCC3=O)sc2c1 | -9.64%
N#CC1=C(SCc2ccc(C#N)cc2)N=C(N)C(c2nc(-c3ccccc3)cs2)C12CCCCC2 (centres undefined) | 92.2% (active)
CCOc1ccc(N2C(=O)CC(S/C(N)=N/N=Cc3cccs3)C2=O)cc1 (centres undefined) | 4.39%
CCOC(=O)COc1c(C=NO)cc(Cl)cc1OC | 1.74%
O=C(NC(Nc1nc2ccc([N+](=O)[O-])cc2s1)(C(F)(F)F)C(F)(F)F)c1ccccc1 | 100% (active)
CCCn1c(=O)c(C(=O)NN=Cc2ccc(F)cc2)c(O)c2ccccc21 | 101% (active)
O=C(Nc1ncc([N+](=O)[O-])s1)C1COc2ccccc2O1 (centres undefined) | 90.5% (active)
COc1ccc2c(c1OC)CN1CCc3cc4c(cc3C1C2O)OCO4 (centres undefined) | 15.5%

SMILES | growth inhibition
Cc1cc([N+](=O)[O-])cc(C=NNC(=O)C2COc3ccccc3O2)c1O (centres undefined) | 9.3%
CC(=NNC(=O)c1c(C)nc2ccccn12)c1ccccc1F | 6.04%
CC(=NNC(=O)c1ccncc1)c1ccc(NC(=O)c2ccc(Cl)cc2Cl)cc1 | -4.36%
Cc1cccc(NC(=S)Nc2ccc(Cl)c(Cl)c2)c1 | 98.9% (active)
Cc1c(O)ccc(C(Cc2ccc3ccccc3n2)=NN)c1O | 7.02%
CC(=NNc1ccc(S(=O)(=O)N2CCCCC2)cn1)c1ccc(O)cc1 | -0.0996%
CC(=O)c1cccc(NC(=O)C2COc3ccccc3O2)c1 (centres undefined) | 8.46%
COC(=O)C1C[C@@]2(O)C(O)C(O)C(O)CC2N1Cc1cc(F)ccc1F (some centres undefined) | -1.93%
O=C(COC(=O)c1ccc(F)cc1)NCC1COc2ccccc2O1 (centres undefined) | -4.48%
Cc1nc2c(cnn2-c2ccccc2)c(=O)n1N=Cc1ccccc1 | 6.82%
CN1CCSC1=CC=C1C(=O)N(C)C(=S)N1C | -5.24%
CC(C)(C)Cc1nnc(NC(=O)c2cc(-c3ccccc3)nc3ccccc23)s1 | -17.6%
CC[C@@]12C(=O)N(c3cccc(F)c3)C(=O)N1C(c1ccc(Br)cc1)C1C(=O)N(C(C)(C)C)C(=O)C12 (some centres undefined) | -3.27%
O=C(COC(=O)c1cc[n+]([O-])cc1)Nc1ccc(Cl)c(C(F)(F)F)c1 | -2.28%
COc1cc(NC(=O)c2ccccc2NS(=O)(=O)c2ccc(Cl)s2)cc(OC)c1 | 88% (active)
CC(C)CCn1c(=O)c(C(=O)NN=Cc2cccc(F)c2)c(O)c2ccccc21 | 99% (active)
CCn1c(/C=C/c2ccc([N+](=O)[O-])o2)nc2ccccc2c1=O | 11.7%
CCN(CC)Cc1c(C(=O)NN=Cc2ccncc2)nnn1-c1nonc1N | 4.89%
CCCCCCCCCCCCN1CC(=CC(=O)OCC)c2cc(C(F)(F)F)ccc2S1(=O)=O | 2.79%
CC(C)C(=O)NC(=S)Nc1ccccc1F | 14.2%
Cc1ccc(-c2nnnn2C2CC(=NNC(N)=S)C3OCC2O3)cc1 (centres undefined) | 3.57%
COc1ccc(C(=O)NN=Cc2ccc(OC(=O)c3cccc4ccccc34)c([N+](=O)[O-])c2)cc1 | 96.8% (active)

SMILES | growth inhibition
CCOC(=O)C1=C(c2ccc(OC)cc2)C(=O)c2ccccc2C1=O | 98.1% (active)
Cc1ccc(C(=O)NNC(=O)C(C)Oc2ccc3ccccc3c2)o1 (centres undefined) | 8%
Cn1c2ccccc2c2cc(C=NNC(=O)c3ccc(N)cc3)ccc21 | -2.18%
COc1cccc(C=NNc2ncnc(N)c2[N+](=O)[O-])c1OC | -0.174%
CSCc1cc(N(C)C)nc(SCc2ccc(Cl)cc2Cl)n1 | 63.4%
CCOC1OC(C(N)=O)=CC(c2csc3ccccc23)C1CCCO (centres undefined) | -0.922%
O=C(/C=C/c1ccco1)NC(=S)N1CCCCC1 | 7.55%
COc1cc(C(=O)NCC(=O)NN=C(C)Cc2ccccc2)cc(OC)c1OC | 1.68%
N#CC1=C(SCc2ccccc2)NC(=O)C(C#N)C12CCCC2 (centres undefined) | -2.16%
CCOC(=O)c1c(NC(=O)C(C)Sc2c[nH]c3ccccc23)sc2c1CCC2 (centres undefined) | 25.3%
Cc1nn(-c2ccccc2)c(Cl)c1C=NO | -0.481%
CCOC(=O)c1ccc(NC(=O)c2nc[nH]c2C(=O)NC(Cc2ccccc2)C(=O)OC(C)(C)C)cc1 (centres undefined) | -22.8%
COc1ccc(Cl)cc1NC(=O)CN(C)C(=O)CCCc1c[nH]c2ccccc12 | 98.4% (active)
COc1ccc(CC2CN3C(=NCC3C)N2CCNC(=O)CCC2CCCCC2)cc1 (centres undefined) | -6.07% and 2.3%
COC(=O)C1=C(c2ccc(S(C)(=O)=O)cc2)CC2CCC1N2C(=O)N1CCCC1 (centres undefined) | 2.31%
COc1ccccc1C(=O)NCC(=O)OCC(=O)Nc1nnc(-c2ccccc2)o1 | -1.67%
NC(=O)C(=O)NN=Cc1cccc(C(F)(F)F)c1 | 6.69%
O=S(=O)([N-]c1nc2ccccc2nc1-[n+]1ccc(Cc2ccccc2)cc1)c1ccc(Br)s1 | 95.2% (active)
COc1ccc(C2NC(=O)c3ccccc3N2)cc1 (centres undefined) | 6.04%
O=C(NN=Cc1ccsc1)c1cc(-c2cccs2)nc2ccccc12 | -4.48%

— PubChem BioAssay AID1259309 (ICCB-Longwood Screening Facility, Harvard Medical School, 2017)
